# According to PubChem BioAssay:
# Calls of active or inactive are those of the source.
# Key:
# [1] = small molecules captured by biotinylated probe aFSTL3 – biochemical, small-molecule microarray, fluorescence 635/667, stem cell growth factor project, primary screen (AID 1064); conditions: higher = more signal;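 also: measures binding of the biotinylated anti-FSTL3 antibody to printed compounds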
# [2] = binders from COS7 lysate, DM2A8 probe, primary screen, torsin A project, cell lysate, small-molecule microarray, fluorescence 635/667 (AID 1065); conditions: higher = more signal, COS7 lysate expressing mutant human TOR1A
# [3] = small molecules captured by biotinylated probe aFGF2 – biochemical, small-molecule microarray, fluorescence 635/667, stem cell growth factor project, primary screen (AID 1067); conditions: higher = more signal;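 also: measures binding of biotinylated aFGF2 protein to printed compounds on slides; z-score merges feature fluorescence and signal-to-noise across triplicate slides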
# [4] = small molecules captured by biotinylated probe aFGF10 – biochemical, small-molecule microarray, fluorescence 635/667, stem cell growth factor project, primary screen (AID 1071); conditions: higher = more signal;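 also: score merges 667 nm spot intensity and signal to noise from triplicate slides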
# [5] = biological target: Neurogenic locus notch homolog protein 2 (Homo sapiens) (UniProt Q04721); assay: small molecules binding Notch2 protein – biochemical, small-molecule microarray, 635 nm fluorescence, stem cell growth factors, primary screen (AID 1073); conditions: higher = more signal
# Chain of Neurogenic locus notch homolog protein 2 (Homo sapiens) (Q04721 whole entry, looked up, canonical isoform): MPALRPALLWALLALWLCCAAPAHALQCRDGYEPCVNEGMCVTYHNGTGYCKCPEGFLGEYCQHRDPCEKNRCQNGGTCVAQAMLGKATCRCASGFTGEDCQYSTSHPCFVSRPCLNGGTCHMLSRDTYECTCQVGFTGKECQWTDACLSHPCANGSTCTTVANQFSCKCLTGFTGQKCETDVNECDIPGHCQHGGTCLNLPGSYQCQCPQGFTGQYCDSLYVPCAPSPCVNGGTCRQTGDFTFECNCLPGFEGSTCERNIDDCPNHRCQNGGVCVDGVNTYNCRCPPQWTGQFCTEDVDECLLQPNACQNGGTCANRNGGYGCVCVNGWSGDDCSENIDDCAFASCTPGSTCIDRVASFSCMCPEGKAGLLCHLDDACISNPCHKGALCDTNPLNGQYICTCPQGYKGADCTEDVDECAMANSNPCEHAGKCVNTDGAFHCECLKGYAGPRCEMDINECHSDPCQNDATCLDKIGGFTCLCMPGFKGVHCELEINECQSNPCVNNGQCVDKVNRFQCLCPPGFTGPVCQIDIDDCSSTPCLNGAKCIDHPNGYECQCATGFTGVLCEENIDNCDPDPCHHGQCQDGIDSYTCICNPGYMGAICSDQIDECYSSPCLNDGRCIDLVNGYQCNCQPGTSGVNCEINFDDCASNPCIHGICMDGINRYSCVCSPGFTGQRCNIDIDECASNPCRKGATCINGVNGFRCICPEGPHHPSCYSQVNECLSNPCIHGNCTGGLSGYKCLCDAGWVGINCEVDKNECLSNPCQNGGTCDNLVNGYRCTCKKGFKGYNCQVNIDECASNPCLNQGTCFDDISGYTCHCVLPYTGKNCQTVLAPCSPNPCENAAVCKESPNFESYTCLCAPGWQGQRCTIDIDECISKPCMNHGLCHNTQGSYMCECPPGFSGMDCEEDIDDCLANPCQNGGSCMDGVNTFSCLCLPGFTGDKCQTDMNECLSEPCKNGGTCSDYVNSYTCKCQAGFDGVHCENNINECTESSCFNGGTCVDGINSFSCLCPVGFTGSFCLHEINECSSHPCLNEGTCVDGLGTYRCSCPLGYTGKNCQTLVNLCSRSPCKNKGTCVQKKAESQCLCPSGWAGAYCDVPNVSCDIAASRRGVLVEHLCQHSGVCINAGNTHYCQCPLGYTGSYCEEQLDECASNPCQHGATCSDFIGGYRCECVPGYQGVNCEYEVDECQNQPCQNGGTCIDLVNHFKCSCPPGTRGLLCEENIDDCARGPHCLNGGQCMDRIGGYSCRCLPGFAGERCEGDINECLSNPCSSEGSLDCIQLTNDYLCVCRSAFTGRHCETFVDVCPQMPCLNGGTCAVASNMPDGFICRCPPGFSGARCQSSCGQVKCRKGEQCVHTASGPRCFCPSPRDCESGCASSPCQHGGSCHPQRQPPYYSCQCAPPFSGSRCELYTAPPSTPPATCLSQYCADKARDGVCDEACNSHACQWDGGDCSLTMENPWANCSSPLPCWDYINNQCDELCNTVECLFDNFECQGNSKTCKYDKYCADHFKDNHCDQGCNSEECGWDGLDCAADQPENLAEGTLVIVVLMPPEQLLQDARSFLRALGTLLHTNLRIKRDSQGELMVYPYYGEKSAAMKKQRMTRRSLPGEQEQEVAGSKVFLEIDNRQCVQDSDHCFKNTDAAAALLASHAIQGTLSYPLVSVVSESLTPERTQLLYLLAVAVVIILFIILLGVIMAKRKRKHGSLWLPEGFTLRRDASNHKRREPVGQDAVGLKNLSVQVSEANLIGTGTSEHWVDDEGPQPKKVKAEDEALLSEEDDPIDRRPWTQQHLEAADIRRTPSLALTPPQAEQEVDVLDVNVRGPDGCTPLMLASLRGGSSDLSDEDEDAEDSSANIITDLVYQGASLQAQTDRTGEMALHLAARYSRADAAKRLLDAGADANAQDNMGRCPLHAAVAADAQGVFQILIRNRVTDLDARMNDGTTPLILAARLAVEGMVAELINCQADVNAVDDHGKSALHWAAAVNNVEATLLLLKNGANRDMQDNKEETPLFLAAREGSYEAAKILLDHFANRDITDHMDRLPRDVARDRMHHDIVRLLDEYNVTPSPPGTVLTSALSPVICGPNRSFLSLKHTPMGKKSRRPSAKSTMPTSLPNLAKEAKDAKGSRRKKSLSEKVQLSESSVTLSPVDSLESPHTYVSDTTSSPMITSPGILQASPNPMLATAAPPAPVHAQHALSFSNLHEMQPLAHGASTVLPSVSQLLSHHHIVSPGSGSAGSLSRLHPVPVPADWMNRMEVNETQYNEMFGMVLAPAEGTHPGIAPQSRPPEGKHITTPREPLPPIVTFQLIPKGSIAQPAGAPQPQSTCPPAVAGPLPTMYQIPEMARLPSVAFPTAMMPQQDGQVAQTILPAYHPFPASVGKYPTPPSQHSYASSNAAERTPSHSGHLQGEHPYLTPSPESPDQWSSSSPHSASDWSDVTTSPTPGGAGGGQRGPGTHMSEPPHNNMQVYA
# [6] = biological target: Pro-neuregulin-1, membrane-bound isoform (Homo sapiens) (UniProt Q02297); assay: small molecules binding neuregulin-1 protein – biochemical, small-molecule microarray, fluorescence 635/667, psychiatric disease protein project, primary screen (AID 1075); conditions: NRG1 binding, 635 nm fluorescence, higher = more signal;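 also: score combines 667 nm spot fluorescence with signal to noise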
# Chain of Pro-neuregulin-1, membrane-bound isoform (Homo sapiens) (Q02297 whole entry, looked up, the tested form may be a part, canonical isoform): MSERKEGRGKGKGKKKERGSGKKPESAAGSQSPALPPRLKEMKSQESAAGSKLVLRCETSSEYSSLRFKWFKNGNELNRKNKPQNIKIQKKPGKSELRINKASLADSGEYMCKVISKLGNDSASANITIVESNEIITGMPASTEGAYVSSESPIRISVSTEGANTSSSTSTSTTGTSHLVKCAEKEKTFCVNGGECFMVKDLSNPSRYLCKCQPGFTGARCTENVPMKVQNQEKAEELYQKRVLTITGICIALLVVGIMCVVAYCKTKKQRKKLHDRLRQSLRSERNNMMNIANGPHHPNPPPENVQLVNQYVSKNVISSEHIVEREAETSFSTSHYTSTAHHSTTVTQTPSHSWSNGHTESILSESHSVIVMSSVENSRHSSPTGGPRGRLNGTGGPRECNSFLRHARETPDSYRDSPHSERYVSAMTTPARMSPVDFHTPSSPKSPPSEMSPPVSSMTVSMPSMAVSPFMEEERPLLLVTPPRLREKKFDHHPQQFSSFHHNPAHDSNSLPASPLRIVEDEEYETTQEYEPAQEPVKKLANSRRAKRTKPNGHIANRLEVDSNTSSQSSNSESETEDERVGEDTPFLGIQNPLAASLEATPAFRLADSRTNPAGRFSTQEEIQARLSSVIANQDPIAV
# [7] = system: Neuregulin-1 EGF-like domain; assay: small molecules binding NRG1 EGF domain – biochemical, small-molecule microarray, 635 nm fluorescence, primary screen (AID 1081); conditions: higher = more signal;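 also: binding of the protein to compounds printed on small-molecule microarray slides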
# [8] = FRG1 expression reporter modulators in myotubes – cell-based, C2C12 myotubes, firefly/Renilla luciferase, luminescence, FRG1 inhibition for FSHD, primary screen (AID 1084); conditions: FRG1 promoter luciferase, higher = more signal, called active from +8 up or from −8 down
# [9] = small molecules captured by biotinylated probe aFST – biochemical, small-molecule microarray, fluorescence 635/667, stem cell growth factor project, primary screen (AID 1086); conditions: higher = more signal;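 also: score merges 667 nm fluorescence with signal-to-noise of each printed compound spot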
# [10] = binders of probe aHhip on microarray, primary screen, stem cell growth factor project, biochemical, small-molecule microarray, fluorescence 635/667 (AID 1087); conditions: higher = more signal;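 also: score merges spot fluorescence at 667nm with spot signal to noise ratio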
Compound,composite z-score [1],composite z-score [2],composite z-score [3],composite z-score [4],composite z-score [5],composite z-score [6],composite z-score [7],z-score [8],composite z-score [9],composite z-score [10]
Cc1c(-c2ccc(-c3ccc(Cl)c(Cl)c3)o2)nc(-c2ccccc2)c2c1CO[Si]2(C(C)C)C(C)C,-0.0834,0.343,-0.047,0.42,-0.558,0.568,0.294,0.422 (inactive),-0.324,0.21
CCOC(=O)C[C@H]1[C@H](OC(=O)c2ccc(-c3ccccc3)cc2)[C@@H](NC(=O)c2ccc3ccccc3c2)c2cc(OCCCO)ccc2N1C(=O)c1ccccc1,-0.211,-0.0761,-0.0692,0.557,0.736,-0.0077,0.627,-0.182 (inactive),0.412,-0.0115
O=C1N(Cc2ccccc2)c2ccccc2[C@H]2OC(c3ccc(OCCCO)cc3)=N[C@@]12Cc1ccccc1,0.85,0.205,0.202,0.862,0.45,0.924,1.3,-1.69 (inactive),1.03,0.115
C=C(CCCC)C(=O)CC[C@H](OC(C)=O)c1ccccc1OCCO,-0.327,-0.0867,-0.0471,0.776,0.435,0.898,-0.0255,-0.881 (inactive),0.167,-0.358
C=CCC(OC(C)=O)[C@@H]1[C@@H](N(Cc2ccc(-c3cccc(C(F)(F)F)c3)o2)C(=O)Cc2ccc(F)cc2)c2cc(OCCCO)ccc2N1C(=O)c1ccc2ccccc2n1 (stereo not given in full),-0.019,0.193,-0.106,-0.321,-0.848,-0.114,-0.533,0.01 (inactive),0.0974,0.235
COCCOC(=O)N1C(=O)[C@@]2(c3cc(C#CCC(C(=O)OC)C(=O)OC)ccc31)[C@H](C(N)=O)[C@H]1C(=O)O[C@H](c3ccccc3)[C@H](c3ccccc3)N1[C@@H]2c1ccc(OCCO)cc1,-0.231,0.787,0.0001,0.906,1.34,1.19,1.23,0.789 (inactive),0.111,-0.249
[N-]=[N+]=NCc1ccccc1C[C@]1(C(=O)NCc2ccccc2)N=C(c2ccc(OCCCO)cc2)O[C@H]1c1ccccc1CN=[N+]=[N-],1.79,0.227,0.14,0.0819,1.13,1.73,1.16,0.976 (inactive),0.654,-0.082
COC(=O)[C@@]1(Cc2ccccc2)[C@@H]2[C@@H](CC(=O)[C@H]2CC(=O)C(=O)N(C)C)CN1C(=O)c1ccccc1,0.186,-1,-0.169,0.281,1.19,1.89,1.21,1.1 (inactive),0.319,-0.0994
O=C1c2ccccc2[C@](Cc2ccccc2I)(C(=O)O)[C@H](c2ccc(CO)cc2)N1Cc1ccccc1,0.877,0.996,-0.101,0.0611,0.19,1.51,1.23,-1.1 (inactive),-0.0119,-0.226
[N-]=[N+]=Nc1ccccc1[C@@H]1OC(c2ccc(OCCCO)cc2)=N[C@]1(Cc1ccccc1)C(N)=O,0.379,-0.334,-0.0543,0.505,0.824,1.17,0.884,0.377 (inactive),0.277,-0.0994
COC(=O)[C@@]1(Cc2ccc(F)cc2)[C@H]2c3cc(C(=O)N4CCCC4)n(CCO)c3C[C@H]2CN1C(=O)c1ccccc1,0.0451,-0.124,0.153,0.603,1.64,1.06,1.26,0.383 (inactive),0.537,0.628
COc1cccc(OC)c1C(=O)O[C@H]1[C@@H]2OC(=O)[C@H](Cc3cccc(Br)c3)C/C=C/C[C@@H](Cc3cccc(Br)c3)C(=O)O[C@H]2[C@@H](OC)O[C@@H]1CO,0.0113,0.94,-0.0262,0.205,0.194,1.28,0.945,-0.199 (inactive),0.401,0.101
CO[C@H]1O[C@H](CO)[C@@H](OC(=O)Nc2ccc(C(F)(F)F)cc2)[C@H](OC(=O)Nc2ccccc2-c2ccccc2)[C@H]1OC(=O)Nc1ccccc1-c1ccccc1,-0.288,1.16,0.0276,0.988,1.04,0.802,1.36,2.53 (inactive),0.997,-0.0645
COCCOC(=O)N1C(=O)[C@@]2(c3cc(C#CCCO)ccc31)[C@H](C(=O)N1CCN(c3ncccn3)CC1)[C@H]1C(=O)O[C@H](c3ccccc3)[C@H](c3ccccc3)N1[C@@H]2c1ccc(O)cc1,-0.782,0.219,0.0243,0.534,0.376,0.926,1.24,-1.3 (inactive),-0.3,-0.367
COCCCN1C(=O)[C@@]2(Cc3ccccc31)c1ccccc1C(=O)N(Cc1ccccc1OC)[C@H]2c1ccc(CO)cc1,0.303,-0.457,-0.122,-0.279,-0.228,0.731,-0.944,-0.193 (inactive),0.023,-0.181
CC(=O)c1ccc(C(O)C2C=CC3C(=O)N(C)C(=O)C3N2NC(=O)OC(C)(C)C)cc1 (stereo not given),0.301,0.169,0.152,1.13,1.61,2.11,1.35,0.929 (inactive),0.948,-0.154
